Screening data (PubChem)
Sampled rows, rich in hits. Any-hit rate of the full collection: about 2.4%.
L3MBTL1 inh-1: inhibitors of human L3MBTL1; Q9Y468; AlphaScreen L3MBTL1–H3K9me1 peptide binding; Potency, µM (doses to about 57.1 µM), without a hit: top-dose activity, negative = inhibition, actives largely listed as inhibitors; actives 0.66% (n = 230,000); also: potency is read from the fitted curve at half-maximal effect; % is scaled to controls: 0 for no effect and ±100 for the full control effect; nearly all actives have a fitted effect of over 60% in size
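AlphaScreen assay: L3MBTL1 (50 nM final) was preincubated 30 min at room temperature with biotinylated H3(1-15)K9me1 peptide (75 nM final), then 30 min with library compounds; streptavidin donor and nickel chelate acceptor beads (10 ug/mL final) added, 30 min dark.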
Pol beta inh-1: inhibitors of human DNA polymerase beta; Pol beta primer extension/strand displacement, fluorescence kinetic; actives 1.3% (n = 340,000); Potency, µM (titrated, usually from 114 µM), for the others: at the top dose activity change, negative = inhibition, actives largely listed as inhibitors; AID 485314; P06746; also: potency is read from the fitted curve at half-maximal effect; % is scaled to controls: 0 for no effect and ±100 for the full control effect
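Homogeneous kinetic assay of primer extension and strand displacement by 10 nM Pol beta, preincubated 15 min at room temperature with compound before 50 nM substrate (final) was added. Read at 0 and 10 min; four-parameter Hill fit.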
Pol kappa inh: blocks human DNA polymerase kappa activity | Q9UBT6 | Potency, µM (titrated, usually from 107 µM), for inactives: top-dose activity, negative = inhibition, hits mostly inhibitors | actives 0.53% (n = 400,000) | purified Pol kappa, fluorescent DNA synthesis assay, 10 min; also: potency is read from the fitted curve at half-maximal effect; % is scaled to controls: 0 for no effect and ±100 for the full control effect
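Inhibition of 10 nM Pol kappa is measured by a fluorescent read-out at 0 and 10 min following addition of 50 nM substrate (final), with a 15-min room-temperature compound preincubation.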
Pol iota inh: inhibitors of human DNA polymerase iota; actives 1% (n = 390,000); Q9UNA4; Pol iota fluorescent replication assay, 10 min; Potency, µM (doses to about 115 µM), for inactives: at the top dose activity, negative = inhibition, actives largely listed as inhibitors; also: potency is read from the fitted curve at half-maximal effect
Target sequence (Q9UNA4 whole entry, looked up): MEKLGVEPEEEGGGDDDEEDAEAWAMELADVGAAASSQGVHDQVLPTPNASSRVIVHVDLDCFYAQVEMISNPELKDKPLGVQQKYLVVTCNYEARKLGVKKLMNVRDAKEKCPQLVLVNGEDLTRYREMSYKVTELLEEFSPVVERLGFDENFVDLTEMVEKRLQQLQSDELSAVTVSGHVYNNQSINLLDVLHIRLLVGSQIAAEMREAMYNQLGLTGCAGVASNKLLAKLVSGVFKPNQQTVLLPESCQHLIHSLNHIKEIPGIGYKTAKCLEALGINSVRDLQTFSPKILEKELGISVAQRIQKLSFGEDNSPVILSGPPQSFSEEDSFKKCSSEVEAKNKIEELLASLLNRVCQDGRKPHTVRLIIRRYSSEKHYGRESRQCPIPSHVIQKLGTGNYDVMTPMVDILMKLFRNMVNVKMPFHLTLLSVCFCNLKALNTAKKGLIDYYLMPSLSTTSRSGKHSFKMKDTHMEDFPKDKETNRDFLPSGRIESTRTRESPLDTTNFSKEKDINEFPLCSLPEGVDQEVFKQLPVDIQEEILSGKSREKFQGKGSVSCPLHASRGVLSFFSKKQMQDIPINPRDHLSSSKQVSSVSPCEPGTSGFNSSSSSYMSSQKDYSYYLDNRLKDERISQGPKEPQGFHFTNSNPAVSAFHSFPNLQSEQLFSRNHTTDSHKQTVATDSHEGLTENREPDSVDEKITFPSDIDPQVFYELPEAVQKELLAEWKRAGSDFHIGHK
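Pol iota at 10 nM preincubated 15 min with compounds at room temperature; reaction started with fluorescent substrate, 50 nM final. Fluorescence read kinetically at 0 and 10 min; buffer-only wells as negative control.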
Pol eta inh-1: DNA polymerase eta (human) inhibition. recombinant Pol eta, fluorescent DNA replication assay. Potency, µM (top dose mostly 114 µM), for the others: at the top dose activity change, negative = inhibition, usual class: inhibitors. actives 1.2% (n = 390,000). AID 588591; also: potency is read from the fitted curve at half-maximal effect; % is scaled to controls: 0 for no effect and ±100 for the full control effect
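Pol eta at 10 nM preincubated with compounds 15 min at room temperature; reaction started with fluorescent substrate (50 nM final) and read kinetically at 0 and 10 min.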
Pol beta inh-2: Human Pol beta inhibitor hit validation. shares compounds with Pol beta inh-1. Pol beta primer extension/strand displacement, fluorescence kinetic. Potency, µM, actives largely listed as inhibitors. actives 87% (n = 250). AID 540280; calls by dose curve; also: potency is read from the fitted curve at half-maximal effect
Klenow counter: Klenow polymerase inhibition, pol beta selectivity check. shares compounds with Pol beta inh-1. Klenow exo- polymerase counter-screen, fluorescent DNA substrate. activity change, negative = inhibition, % at 57.1 µM. 250 tested, under 10 active
HIV RT inh: counter-screen for DNA polymerase beta inhibitors: HIV-1 RT inhibition; HIV-1 RT polymerase activity, counter-screen; activity % (negative = inhibition, positive = activation), % at 57.1 µM; 250 tested, under 10 active; AID 540301; shares compounds with Pol beta inh-1
POLB inh gel: validation of human DNA polymerase beta inhibitors | shares compounds with Pol beta inh-1 | radiolabeled primer extension gel assay, phosphorimager | inhibition, % at 10 µM | actives 91% (n = 110) | AID 540325;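 active = inhibition at 10 µM of 30% or more; inconclusive = no clear call, values can overlap the other calls; inactive = inhibition at 10 µM under 30%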
L3MBTL1 inh-2: L3MBTL1 binding inhibition validated; shares compounds with L3MBTL1 inh-1; L3MBTL1 methyl-lysine binding inhibition, biochemical qHTS; Potency, µM, most hits filed as inhibitors; actives 91% (n = 500); AID 540279; also: potency is read from the fitted curve at half-maximal effect; nearly all actives have a fitted effect of over 70% in size
AlphaScreen ctr2: interferes with AlphaScreen signal in L3MBTL1 counterscreen; shares compounds with L3MBTL1 inh-1; AlphaScreen counterscreen, signal inhibition; Potency, µM (highest dose often 57.1 µM), for the others: top-dose activity change, negative = inhibition, actives largely listed as inhibitors; 500 tested, under 10 active; also: potency is read from the fitted curve at half-maximal effect; 0% is about no effect
PGK validate: blocks T. brucei phosphoglycerate kinase; actives 79% (n = 500); AID 686980; shares compounds with Pol kappa inh; Potency, µM (titrated, usually from 57.5 µM), for the others: top-dose activity change, negative = inhibition, usual class: inhibitors; TbPGK coupled GAPDH assay, Kinase-Glo luminescence; also: potency is read from the fitted curve at half-maximal effect; % is scaled to controls: 0 for no effect and ±100 for the full control effect; nearly all actives have a fitted effect of over 65% in size
Pol iota confirm: Confirm cherry-picked inhibitors of human polymerase iota; Pol iota primer extension, TAMRA/BHQ fluorescence; Potency, µM, most hits filed as inhibitors; actives 77% (n = 1,500); shares compounds with Pol kappa inh; also: potency is read from the fitted curve at half-maximal effect
Pol eta inh-2: confirmation of human DNA polymerase eta inhibitors; Potency, µM, usual class: inhibitors; actives 64% (n = 2,600); shares compounds with Pol eta inh-1; Pol eta primer extension, TAMRA/BHQ fluorescence, 10 min; also: potency is read from the fitted curve at half-maximal effect
* = called active by the depositor; ? = inconclusive; . = not tested or not shown; [ ] = dose if it differs, or a comment. Unless noted, calls follow the shape of the dose curve; as a rule, active = well fitted curve in the direction sought with a large enough effect; inconclusive = small, poorly fitted or top-dose-only effect, or another doubt; inactive = no such curve, though single readings can be large; an effect the other way counts as inactive or inconclusive.

SMILES	L3MBTL1 inh-1	Pol beta inh-1	Pol kappa inh	Pol iota inh	Pol eta inh-1	Pol beta inh-2	Klenow counter	HIV RT inh	Pol iota confirm	others
N#C/C(=C\c1ccc(OCc2ccc(Br)cc2)cc1)C(=O)Nc1cccc(C(=O)O)c1	.	8.91µM*	-4.5%	115.0%	?	15.8*	0.6	21.7	67*
O=C(Nc1ccc(S(=O)(=O)N2CCCCC2)cc1)c1ccc(=O)[nH]c1	-0.6%	.	-8.4%	?	4.9%	.	.	.	.
CCOC(=O)CNS(=O)(=O)c1ccc(F)cc1Br	.	.	-32.2%	4.3%	.	.	.	.	.
CSc1nc(N(C)CCO)c2sc3nc(-c4ccco4)c4c(c3c2n1)CCC4	?	7.08µM*	?	1µM*	8.91µM*	?	-30.6	9.4	.	PGK validate=-18.6%
Cc1ccc2nc(/C(C#N)=C\c3ccc(Oc4ccc(C(F)(F)F)cc4[N+](=O)[O-])cc3)[nH]c2c1	-0.3%	7.08µM*	-16.6%	40.2%	?	14.1*	-29.9	29.5	42.3*
CCCCCCCCN1[C@@H](CC(=O)O)c2cc(C(F)(F)F)ccc2S1(=O)=O	.	.	-18.0%	?	-2.4%	.	.	.	.
CC1=C(c2ccccc2)SC2=NCCN21	.	-0.8%	-13.3%[60.1 µM]	-15.1%	3.2%	.	.	.	.
O=S1(=O)c2ccccc2N(Cc2cccc(Cl)c2)c2ccccc21	.	-18.6%	0.0%	-18.1%	-12.1%	.	.	.	.
COc1ccc(CCNC(=O)c2nnn(CC(=O)Nc3ccc(C)cc3C)c2N)cc1OC	.	0.562µM*	-42.2%	35.5µM*	?	25.1*	-0.9	16.2	?	POLB inh gel=52.0*
COc1ccccc1N1CCN(C(=O)c2cc3c(s2)CCC3)CC1	.	7.94µM*	-27.4%	-29.5%	?	?	11.5	9.7	.	POLB inh gel=74.4*
Cc1ccc(C(CCN(Cc2ccccc2)C(=O)c2ccco2)c2ccco2)cc1 (configuration not stated)	25.1µM*	10µM*	50.1µM*	20µM*	17.8µM*	15.8*	-7.9	-9.3	.	L3MBTL1 inh-2=21.2*;AlphaScreen ctr2=-2.6%;Pol eta inh-2=84.9*
O=C(NCc1ccco1)c1c2c(nc3ccccc13)CCC2	?	11.2µM*	31.6µM*	8.91µM*	3.16µM*	25.1*	-5.9	9.7	?	POLB inh gel=99.3*;Pol eta inh-2=84.9*
CC(=O)c1ccc(N2CCN(c3ncnc4c3cnn4-c3cc(Cl)ccc3C)CC2)cc1	.	17.7%	-8.3%[60.1 µM]	-21.3%	-4.5%	.	.	.	.
